Test results from PubChem BioAssay AID893 (National Center for Advancing Translational Sciences (NCATS), 2007).
Where “and” joins values, the source holds several entries; their conditions need not be identical. Equal entries are not always repeated. Among all 75,000 compounds or so, about 5,700 (7.6%) were called active. Roughly 7% stayed inconclusive and do not appear here. The call rests on the fitted dose curve; in most records, active means well fitted inhibition curve with a large enough effect; inconclusive means small, poorly fitted or top-dose-only effect; inactive means no such curve, though single readings can be large or run the other way. What follows is part of a selection rich in actives, with near analogues and random picks from the rest.

Biological target: 3-hydroxyacyl-CoA dehydrogenase type-2 (Homo sapiens) (UniProt Q99714)
Experiment: qHTS Assay for Inhibitors of HSD17B4, hydroxysteroid (17-beta) dehydrogenase 4;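 further: the protocol describes HADH2 (HSD17B10) and not the HSD17B4 of the title; nearly all actives have a fitted effect of over 70% in size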
Conditions: recombinant HSD17B10, NADH fluorescence kinetic; series mostly up to 57.1 µM
Method in brief: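 His-tagged E. coli-expressed HADH2 at 20 nM in 100 mM Tris-HCl pH 9.0 with 0.01 % Tween-20, preincubated 15 min with compound at room temperature. Reaction with 1 mM NAD+ and 90 uM beta-hydroxybutyryl coenzyme A; NADH fluorescence (360/450 nm) read kinetically over 4 min, last minus first point.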
On the % scale 0 is the no-effect control and ±100 the full control effect; potency means the concentration at half of the fitted maximal effect.

Potency, inactive:
COC(=O)[C@@]1(Cc2ccc(F)cc2)[C@@H]2[C@@H](CC(=O)[C@H]2CC(=O)C(=O)N2CCCC2)CN1C(=O)c1ccccc1
CC(C)C(N)C(=O)OCCOCn1cnc2c(=O)[nH]c(N)nc21 (centres undefined)
Cc1ccc(-c2nn(CC(C)(C)C)c3ncnc(N)c23)cc1
Cc1cc(NS(=O)(=O)c2ccccc2)no1
FC(F)(F)c1cc(-c2ccco2)nc(N2CCOCC2)n1
Fc1ccc(-c2nnc3sc(-c4ccc5c(c4)OCO5)nn23)cc1
CCCOC(=O)Nc1sc2c(c1C(=O)OCC)CCC2
CCCOC(=O)c1[nH]c2c(c1C)C(=O)CC(c1cc(OC)c(OC)c(OC)c1)C2 (centres undefined)
CC1CCCCN1CCCNC(=O)c1ccc(-n2c(=O)c(=O)[nH]c3ccccc32)cc1 (centres undefined)
CCOC(=O)c1cc2occc2n1CC(=O)NC1CCC(C)CC1 (centres undefined)
CCCCN(CC)C(=O)CN(C)S(=O)(=O)c1cccc2nsnc12
CCOC(=O)c1cc(C)sc1NC(=O)C1CCC1
CCCn1c(SCC(=O)c2ccc3c(c2)OCCO3)nnc1C(C)C
Cc1cc(NC(=O)CSCc2nc(-c3cccc(Cl)c3)oc2C)no1
COC(=O)Nc1c(C)n(C)n(-c2ccccc2)c1=O
COc1cccc(NC(=O)C(C)Oc2ccccc2)c1 (centres undefined)
O=C(CSc1nnc(-c2ccco2)n1-c1ccccc1)NCCc1ccccc1
CO/N=C(\C(=O)N[C@@H]1C(=O)N2C(C(=O)O)=C(COC(C)=O)CS[C@H]12)c1csc(N)n1 (stereo in doubt)
COc1cccc(Cn2c(=O)c(C)nc3cnc(Oc4ccccc4)nc32)c1
CCOc1ccc2nc(SC(CC)C(=O)Nc3cc(C)on3)sc2c1 (centres undefined)
O=S(=O)(O)c1nc2ccccc2n1Cc1ccc(Cl)cc1
COC(=O)[C@@H]1C[C@@]2(O)[C@H](O)[C@H](O)[C@H](O)C[C@H]2N1Cc1ccc(C)s1
Cn1c(=O)cc(SCC(=O)N2CCCC2)c2cc(Cl)ccc21
C=CCn1c(COc2ccccc2C)nnc1SCC(=O)O
CCOCCCNC(=O)c1c[nH]c2cc(C)ccc2c1=O
CCC1=[N+]([O-])C(C)(/C(C)=N\O)N(O)C1(C)C (centres undefined)
CCCCCCCCCCCC(=O)O
CC1(C)CC(=O)C=C(NCCCN2CCCC2=O)C1
O=C(CN1C2CCC1CC(NC(=O)C1CC1)C2)NCc1ccccc1 (centres undefined)
COc1ccccc1C(=O)Oc1ccc(N2C(=O)CCC2=O)cc1
O=C(OCCN1CCOCC1)C1(c2ccccc2)CCCCC1
COc1ccc2[nH]cc(CCNc3cc(-c4ccccc4CN(C)C)ncn3)c2c1
Cc1sc2c(c1C)c(=O)n(-c1ccccc1)c1nncn21
COc1cc(NC(=O)N2CCOCC2)cc(OC)c1
CCCn1c(SCC(=O)N2CCc3ccccc32)nnc1-c1ccncc1
CC1CCCC(NC(=O)CSc2nccn2C)C1C (centres undefined)
CCOC(=O)N1CCN(Cc2oc(CO)cc(=O)c2O)CC1
CC(C)OC(=O)C(C#N)c1nc2ccccc2nc1N1CCN(Cc2ccccc2)CC1 (centres undefined)
O=c1cccc(-c2ccc(Br)cc2)o1
O=C(c1ccco1)N1CCN=C1SCc1cccc(Cl)c1
Cc1ccc(NC(=O)CCN2CCc3ccccc3C2)cc1
Cc1nc2nc(COc3ccccc3)[nH]n2c(=O)c1Cc1ccccc1
CN(c1ccc(C(=O)NCCC2=CCCCC2)cc1)S(C)(=O)=O
O=C1Nc2ccccc2C12Nc1ccccc1S2 (centres undefined)
Cc1ccc(S(=O)(=O)N2CCC(C(=O)N[C@@H](C)C(=O)NCc3ccccc3)CC2)cc1
CCCCNC(=O)CSc1nccn1Cc1ccccc1
CCCS(=O)(=O)N1CCC(C(=O)NCCc2ccc(OC)c(OC)c2)CC1
Fc1ccc(-c2nnc(CSc3nnc(-c4ccc5c(c4)OCO5)o3)o2)cc1
Cc1ccc(Cn2ccc(NC(=O)c3cc(C(C)C)on3)n2)cc1
N#Cc1nc(Cc2ccccc2)oc1NCCc1ccccc1
CCc1c(O)nc(SCC(=O)N2CCCCC2)n(-c2ccccc2C)c1=O
COc1ccc2[nH]cc(CCNc3ncnc4ccc(-c5ccc(C(=O)N(C)C)cc5)cc34)c2c1
CCOC(=O)c1c(CN2CCOCC2)n(-c2ccccc2)c2ccc(O)cc12
O=S(=O)(CCc1nc2ccccc2o1)c1ccc(Cl)cc1
CC1(C)OC2CC3C4CCC5=CC(=O)CCC5(C)C4(F)C(O)CC3(C)[C@]2(C(=O)CCl)O1 (some centres undefined)
c1nnc2c3c4c(sc3ncn12)CCC4
Cc1ccc(-n2nc(-c3ccco3)cc2C(=O)NCc2cccnc2)cc1
CC(C)c1ccc(OCC(O)Cn2cnc3ccccc32)cc1 (centres undefined)
CSc1nnc2c(n1)OC(c1cn(C)c3ccccc13)N(C(C)=O)c1ccccc1-2 (centres undefined)
CNC(=O)CSc1nnc(CCc2ccccc2)n1-c1ccccc1
CCCC(=O)Nc1cccc(-c2cn3ccsc3n2)c1
COc1cc(C2C(C(=O)c3ccc(C)o3)=C(O)C(=O)N2Cc2cccnc2)ccc1O (centres undefined)
CC(C)CCn1c(CN(C)Cc2ccccc2)nc2c1c(=O)n(C)c(=O)n2C
CC(C)c1ccc2c([Si](C)(C)C)c3c(nc2c1)-c1cccc(=O)n1C3
COc1cccc(Nc2nnc(SCC(=O)N3CC(C)OC(C)C3)s2)c1 (centres undefined)
CC(C)C1=CC2=CC[C@@H]3[C@](C)(CO)CCC[C@]3(C)C2CC1 (some centres undefined)
O=C(NCc1ccccc1)[C@H]1C[C@@H]1[C@H](NP(=O)(c1ccccc1)c1ccccc1)c1ccccc1
CC(=O)OCC(=O)[C@@]1(O)CC[C@@H]2[C@H]3CCC4=CC(=O)C=C[C@]4(C)[C@]3(F)[C@@H](O)C[C@@]21C
O=C(CSc1nc(-c2ccco2)cc(C(F)(F)F)n1)NCc1cccs1
Cc1ccnc(NC(=O)c2ccc(NC(=O)c3ccco3)cc2)c1

Potency, active:
COCCNC(=O)C(c1ccc(C)o1)N(Cc1cccs1)C(=O)c1snc(C(N)=O)c1N (centres undefined) 25.1 µM
CCCn1c(-c2ccc(F)cc2)nc2c(NCC3CCCN3CC)nc(C)nc21 (centres undefined) 31.6 µM
Cc1nc(-c2ccc(NC(=O)c3cccs3)cc2)cs1 25.1 µM
CCc1nc(Nc2ccc3nccnc3c2)c2oc3ccccc3c2n1 12.6 µM
COc1ccc(-c2nc(CS(=O)CC(=O)NCc3cccnc3)c(C)o2)cc1OC (centres undefined) 25.1 µM
Cc1noc(C)c1-c1nc(Nc2ccccc2)c2ccccc2n1 20 µM
CCCOC(=O)Cc1c(O)c2ccccc2[nH]c1=O 31.6 µM
CN1C(=O)c2ccc(NC(=O)C3CCCCC3)cc2C1=O 25.1 µM
CCOc1ccc(CCNC(=O)C2CCN(c3ccc(N4CCOCC4)nn3)CC2)cc1OCC 25.1 µM
CCCCNc1nc(C)nc2c1nc(-c1ccccc1)n2CCCCN(CC)CC 25.1 µM
O=C(c1ccco1)N1CCC2(CC1)CCN(c1ncccn1)CC2 31.6 µM
COc1ccc(C(=O)NCc2cn3ccccc3n2)cc1 31.6 µM
CC1=C(C(=O)Nc2ccccc2)C(c2cccs2)C(C#N)=C(SCC#N)N1 (centres undefined) 31.6 µM
CCC(=O)N(Cc1cc2cc(OC)ccc2[nH]c1=O)c1ccccc1C 25.1 µM
COc1ccc2oc(=O)c(C(=O)N3CCN(c4ccccc4F)CC3)cc2c1 25.1 µM
COc1ncc2nc(-c3ccc(Cl)cc3)c(=O)n(C)c2n1 31.6 µM
O=C1CC2(CCCCC2)Oc2ccc(OCC(=O)N3CCOCC3)cc21 31.6 µM
COCCn1c(=O)c(-c2cc(F)cc(F)c2)nc2cnc(N3CCNCC3)nc21 25.1 µM
CN1CCN(c2ncc3nc(-c4ccc(Cl)cc4)c(=O)n(-c4ccccc4)c3n2)CC1 25.1 µM
CCCCOc1ccc(-c2ncc(C(=O)OCC)c(N)n2)cc1 31.6 µM

Activity change, negative = inhibition, inactive:
O=C(Cn1ccc(=O)[nH]c1=O)Nc1ccc(C(=O)O)c(O)c1 -0.357% [at 11.4 µM]
CN(C)CCSS(=O)(=O)O 8.4% [at 11.4 µM]
Oc1ccccc1CNCc1ccccc1O -0.327% [at 11.4 µM]
C[N+]1(CCN=C=NC2CCCCC2)CCOCC1 -0.294% [at 11.4 µM]
CO[C@@H]1COC(=O)C/C=C\[C@H](C)[C@@H](NS(=O)(=O)c2ccc(C)cc2)COC(=O)C/C=C\[C@@H]1C 2.45% [at 11.4 µM] and 8.54% [at 11.4 µM]
O=C(O)CS(=O)c1ccc2c3c(cccc13)C(=O)c1ccccc1-2 (centres undefined) -2.63% [at 11.4 µM]
COc1ccc(C(=O)N/N=C2/C(=O)c3c(C)cc(C)cc3CC2(C)C)cc1 12.3% [at 11.4 µM]
O=C(O)[C@H](CCc1ccccn1)c1ccccc1 1.79% [at 11.4 µM]
COc1ccc(Br)c2c1C[C@H](C(=O)O)CC2 7.09% [at 11.4 µM]
